The record followed here is PubChem BioAssay AID1347423 (Functional Genomics Laboratory (NCATS/FGL), 2020).

Hit rate of the full screen: of about 52,000 sequences, about 210 (0.4%) were called active.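 Rule for the calls: active = gene whose silencing raises cell survival under the drug, median off-target-corrected z-score across its silencing RNAs 2 or more; inactive = the rest.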 Only a selection was taken, and actives are over-represented in it overall.

The assay is described as follows: Resistance to Poly (ADP-Ribose) Polymerase inhibitor: Gene Identification via Genome-wide siRNA Screen. Particulars: mouse BRCA2 R2336H ES cells, olaparib, CellTiter-Glo viability; stronger effect = higher value. A digest of the protocol:
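Mouse BRCA2 R2336H ES cells were reverse-transfected with siRNA (20 nM final), treated at 48 h with 500 nM olaparib, and read by CellTiter-Glo after 72 h. Scores: MAD-based z per siRNA, median per gene, seed off-target correction.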
As for “CCAUCUGAUUUCUUUCCAGTT against MGC78233”, the z-score was -0.642 (inactive). For GGGUUCCUCCUUUCACAGATT against Ppia, the z-score is -0.754 (inactive). The figure for “GGAGAGAAAGAAGUUGUUGTT against Lcn5” is 2.43 (inactive); for “GCCUGCUCUUGAAGGAUAATT against Ptpn9” it is 1.13 (active). On to GGAUUCACGUAAGAUUGACTT against Prlpb, for which the z-score was 1.33 (inactive). Consider GCUCUUCUCGCAUUCCUAUTT against Gpc2, for which the z-score was -0.68 (inactive). In the case of CCCUUCCAACAAUUAUACUTT against Tmem27, the z-score is 1.04 (inactive). On to “GGCUGUACAGUCAUGCAAGTT against Adamts5”, for which the z-score was 2.62 (active).

For the sequence “GGACAAGCUCCAAAACAACTT against Sfrs4”, the z-score was -1.45 (inactive). To GCUUUACCUGCUCAGAAGCTT against Olfr520 belongs 0.553 (inactive). In the case of GCACACCCAAUGCUCUAAGTT against Mare, the z-score was 0.284 (inactive).

Consider GGAUUUCCUGGAAAAUUCCTT against Siat8a, for which the z-score was 0.62 (inactive). To GGGUUCAAGAGAUGAUAUUTT against Usp11 belongs 2.47 (active); to GGCAAGAGAAUUCAGAUCUTT against Slc5a1, 2.6 (inactive). To CGUAUCAAACAGGAAAUGGTT against Arid5b belongs 1.02 (inactive). Turning to “CCGACGUGCAUGGAGAAAATT against 1700030J22Rik”, the z-score was -1.71 (inactive).

GGCUUUUUCCUCUACCCACTT against Trhde: the z-score was 0.762 (inactive). The figure for GGAGAUGUGUGCUAUGUGGTT against Gzmb is -1.14 (inactive); for GCUGAAAUACCACUCUCCGTT against Chl1 it is -1.28 (active). In the case of “GCCUUUGUAGGUUCAAGUGTT against 2310001H12Rik”, the z-score is 1.78 (inactive). On to “GGGUGAAAAGCAUUUCUGUTT against MGI:1923902”, for which the z-score is 1.38 (inactive). To GGACUUGGAAGUAAUUUUCTT against C230071H18Rik belongs 2.75 (inactive). The figure for GCAGUCUGGUUCUCUCAAATT against Cryl1 is 2.21 (inactive); for CCUAUGCUAUGUAGUUUAATT against Adam21 it is 0.555 (active); for “GCUAGUUGGAGCUAGAUUATT against E130320D18” it is 0.013 (inactive).

Turning to CCACCAGACUCAUAUUAACTT against LOC433501, the z-score was -0.496 (inactive). On to “GGGACUUCUUGUGAAUGGATT against Mobp”, for which the z-score was -0.971 (inactive). To GGUUGAACCCACUCUGCAATT against Olfr1113 belongs -2.16 (inactive); to GGAUAUCAAAGACAAAGCATT against 3100002B05Rik, 0.612 (inactive). To GGAGUUUGAGACACUCUGCTT against Apg4d belongs 0.266 (inactive). The figure for GCCAUUUACAUUCCCAGGGTT against Gm741 is 0.238 (inactive). As to GGCCUUGGGAAGGAAAGAGTT against Mospd1, the z-score is -1.74 (inactive). The figure for GACUAGAACAACAGAAAGUTT against Vax2 is 1.24 (inactive).

For the sequence CCAACUCGUUAUCACUAUATT against 1700001D09Rik, the z-score was -0.0393 (inactive). The figure for GGAGUUGAAGUUUGUGACATT against Acpp is 2.3 (active). To GGAGAUGGUUGGAUCAUUCTT against D10Ertd610e belongs 0.642 (inactive); to CGAGGGAUAAGAGUCUACGTT against D4Bwg1540e, -0.0629 (inactive). The figure for GGAAAUGCUUCUGAGCUAGTT against 5830417C01Rik is 0.677 (inactive); for GGGAUUUUCUGUGUAUCUUTT against D5Ertd33e it is -0.0623 (inactive). Consider GGAGCCAUGACUUUUCACUTT against Sec22l1, for which the z-score is 0.164 (inactive).

Consider GGGACACAAUUCUUUGAAATT against G630009D10Rik, for which the z-score is 0.375 (inactive).

With “GGUUGUGGAACUAGAAUAUTT against Wdr12”, the z-score is -1.25 (inactive). The figure for CGAAAGUUACUCAUAGAGATT against Itga6 is 0.364 (active); for GGGCAUCAGCAUUUGGUCATT against Pparbp it is 1.17 (inactive).

GGAUAAUGGUAUCUACUUCTT against Cd79b: the z-score was -0.408 (inactive).

Take “GGGUACAAUAUCCUUAAGUTT against D430033A06Rik”: the z-score was -0.51 (inactive).

Turning to GGCGGUGAUCCAGGGUUUATT against Klc2, the z-score is -0.0337 (inactive).

On to CCCUUGGAGGAAGCUAACUTT against Pde2a, for which the z-score is 1.27 (active). To GCUACGGAACAAUCACAGCTT against Jarid1d belongs 0.15 (inactive); to GGUGAUCUUCAAAUUGGAGTT against Zfp90, -0.401 (inactive).

As for GGAUUCUGCCUGAUCAAUGTT against 1110008F13Rik, the z-score is -1.08 (inactive). The figure for GGCGAAGGUGUAGAAUCUCTT against A830094I09Rik is 2.23 (active).

In the case of GCACUUGGGUAAAAAACUCTT against Bcorl1, the z-score was 0.555 (inactive). “CCCAGCUAUGCGAUCUUAATT against 1300003B13Rik”: the z-score was -1.51 (inactive).

Take GCUGGUGUCAUUAGACAGUTT against Npc1l1: the z-score is -0.302 (inactive). Regarding GGAAGAUUUUUCAAAGGAUTT against Itgb6, the z-score was 2.51 (active).

For the sequence GCAUCCUACGCAUUAAAUCTT against Olfr146, the z-score is -0.12 (inactive). As to “CGGACUCCUGACAUUAUAATT against Cd33”, the z-score is 0.735 (inactive). To “GGAGAAACUUCAACUCUUATT against Resp18” belongs 0.73 (inactive); to GCUUACAUCCAAGCCGUCUTT against 4931440B09Rik, 1.71 (inactive); to CGAUGACAUCAGGAUUGUUTT against Gpr128, 1.23 (active).

With CGUACUCUAUGAGGUGCCATT against Rab6ip1, the z-score was 0.703 (inactive). For GGUCUUAGAAGAUUUUUCUTT against Adam21, the z-score is 2.43 (active). The figure for GACUCCCACUUACACUCUCTT against Olfr1312 is -1.08 (inactive); for “CCUAGAUUGAAAAUUGUCATT against 1700049G17Rik” it is -0.329 (inactive); for GGCCUUCAAUCACCUAGAGTT against Pde6g it is 2.23 (active). Consider CCUCGUUCCUAUCAUUAACTT against Sdccag8, for which the z-score was 0.858 (inactive).

As for GCCAGGAUAUGGAUAUGCATT against 1520401A03Rik, the z-score was 1.47 (inactive). The figure for “GGAUCCCACACUUUUCUGATT against Rxra” is 1.02 (inactive); for “GGUGGGAAUGGGAAUCAGUTT against Akr1e1” it is 1.57 (inactive); for GGGAAUUGCUCACCUCCAUTT against Klre1 it is -0.871 (inactive). To GGGCUAAAGUUGAUAAUAATT against Psmc3 belongs -3.32 (inactive); to GUCAUCAAACUAGGUGCUGTT against Olfr584, 5.09 (active). To GCAGGGACCGUCUAUAACUTT against Ptprb belongs -0.654 (inactive); to GGACAGAGCGUGCACUAGATT against Pqlc2, 0.262 (inactive).

Consider GGAGAUGCUGGACUGCUUUTT against Htr1b, for which the z-score was -0.751 (active). On to GGUGAUGUCUCGGUACCCATT against Mvk, for which the z-score was -0.664 (inactive).

As for GGUCAUUGGUCGCUGGUCATT against Gzmm, the z-score was 1.22 (inactive). The figure for GCGUAUCCCAGAUAUCCGATT against BC064033 is 0.0741 (inactive); for GGAACGAGACUCAUCUUCUTT against Cic it is 1.35 (active).

For CGUACAAGACCAACAGAAGTT against D8Ertd82e, the z-score is 2.36 (inactive). The figure for GGACUAUCAGGACCUUUUUTT against Dnajb3 is -1.77 (inactive); for GGAGAUGGCUUCUCUCUCGTT against Rarg it is 1.37 (active); for CGAUCUACAUCUGCAUCAUTT against Olfr1212 it is -0.961 (inactive). As to CCUGGAAAGACUCUCGGAGTT against Cln2, the z-score was -0.492 (inactive). The figure for “GCCCUAGAACUUUUGAAUUTT against Dhx15” is -1.01 (inactive); for GUCACUUGGCUUCCAUUGATT against Olfr510 it is 1.19 (active); for GGGCACCUAUUCAGAUACCTT against Mtap2 it is 0.64 (inactive). For GGAGGAAAAAAAGUGAAGATT against Zfp339, the z-score is 0.689 (inactive). Regarding GGCUGUGGACUUUUGUAAUTT against 3110002H16Rik, the z-score is 0.704 (inactive). Consider GCCAAUGAUGUAGCAAAUUTT against Slc20a1, for which the z-score was 2.1 (active). The figure for “GCCUCAUUGAAAGGAUCCATT against GnT-IX” is -0.888 (inactive). The figure for CCACUUUUUUAGAUCCCUGTT against AA960436 is -0.149 (inactive); for GGUGAUAACUCCCUAGUAGTT against Rai12 it is -1.43 (inactive); for CUCUCGAACAAUCAACCACTT against Olfr315 it is -0.314 (inactive). As to GGAGCAGUAUAUCCUACAUTT against Olfr510, the z-score is 0.104 (active). The figure for CGGACAUUGUUCUGUUUUCTT against Por is 1.14 (inactive); for CCCAUUAUUGGCACUACAATT against LOC434285 it is -0.98 (inactive). The figure for “CCGUCUAUACAUCUUUCCATT against D630005B22Rik” is -1.51 (inactive); for “GGAGAUGGAGAAGUAGAUUTT against Abcf2” it is 0.0903 (inactive); for GCUCGUCUAUGCUAUUUCUTT against Fath it is 0.81 (active). The figure for “GGAUGAGCUCAAGAAGUCCTT against Snrpa” is -1.3 (inactive); for GGAGAUCGUGCAAUUCAUUTT against Rasl2-9 it is -0.53 (inactive). For the sequence GGUCUCCACCUCCAUAUCCTT against Slc15a3, the z-score was 0.715 (inactive).

As for GGAAGGAAGAAAAAAUAGUTT against Acat1, the z-score is -0.146 (inactive).
